In PubChem BioAssay:
The source made the active and inactive calls.

Assays:
[1] = binders of probe aFSTL3 on microarray, primary screen, stem cell growth factor project, biochemical, small-molecule microarray, fluorescence 635/667 (AID 1064); conditions: higher = more signal;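 further: measures binding of the biotinylated anti-FSTL3 antibody to printed compounds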
[2] = binders from COS7 lysate, DM2A8 probe, primary screen, torsin A project, cell lysate, small-molecule microarray, fluorescence 635/667 (AID 1065); conditions: higher = more signal, COS7 lysate expressing mutant human TOR1A
[3] = binders of probe aFGF2 on microarray, primary screen, stem cell growth factor project, biochemical, small-molecule microarray, fluorescence 635/667 (AID 1067); conditions: higher = more signal;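 further: measures binding of biotinylated aFGF2 protein to printed compounds on slides; z-score merges feature fluorescence and signal-to-noise across triplicate slides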
[4] = binders of probe aFGF10 on microarray, primary screen, stem cell growth factor project, biochemical, small-molecule microarray, fluorescence 635/667 (AID 1071); conditions: higher = more signal;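 further: score merges 667 nm spot intensity and signal to noise from triplicate slides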
[5] = target: Neurogenic locus notch homolog protein 2 (Homo sapiens) (UniProt Q04721); assay: Notch2 binders on small-molecule microarrays, primary screen, biochemical, small-molecule microarray, 635 nm fluorescence, stem cell growth factors (AID 1073); conditions: Notch2 binding, higher = more signal
[6] = target: Pro-neuregulin-1, membrane-bound isoform (Homo sapiens) (UniProt Q02297); assay: NRG1 binders on small-molecule microarrays, primary screen, psychiatric disease protein project, biochemical, small-molecule microarray, fluorescence 635/667 (AID 1075); conditions: NRG1 binding, 635 nm fluorescence, higher = more signal;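 further: score combines 667 nm spot fluorescence with signal to noise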
[7] = system: Neuregulin-1 EGF-like domain; assay: binders of neuregulin-1 EGF-like domain, primary screen, biochemical, small-molecule microarray, 635 nm fluorescence (AID 1081); conditions: small-molecule microarray binding, higher = more signal;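 further: binding of the protein to compounds printed on small-molecule microarray slides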
[8] = FRG1 promoter luciferase signal modulators, primary screen, FRG1 inhibition for FSHD, cell-based, C2C12 myotubes, firefly/Renilla luciferase, luminescence (AID 1084); conditions: higher = more signal, called active from +8 up or from −8 down
[9] = binders of probe aFST on microarray, primary screen, stem cell growth factor project, biochemical, small-molecule microarray, fluorescence 635/667 (AID 1086); conditions: higher = more signal;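 further: score merges 667 nm fluorescence with signal-to-noise of each printed compound spot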
[10] = binders of probe aHhip on microarray, primary screen, stem cell growth factor project, biochemical, small-molecule microarray, fluorescence 635/667 (AID 1087); conditions: higher = more signal;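 further: score merges spot fluorescence at 667nm with spot signal to noise ratio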

Neurogenic locus notch homolog protein 2 (Homo sapiens), sequence (Q04721 whole entry, looked up, canonical isoform): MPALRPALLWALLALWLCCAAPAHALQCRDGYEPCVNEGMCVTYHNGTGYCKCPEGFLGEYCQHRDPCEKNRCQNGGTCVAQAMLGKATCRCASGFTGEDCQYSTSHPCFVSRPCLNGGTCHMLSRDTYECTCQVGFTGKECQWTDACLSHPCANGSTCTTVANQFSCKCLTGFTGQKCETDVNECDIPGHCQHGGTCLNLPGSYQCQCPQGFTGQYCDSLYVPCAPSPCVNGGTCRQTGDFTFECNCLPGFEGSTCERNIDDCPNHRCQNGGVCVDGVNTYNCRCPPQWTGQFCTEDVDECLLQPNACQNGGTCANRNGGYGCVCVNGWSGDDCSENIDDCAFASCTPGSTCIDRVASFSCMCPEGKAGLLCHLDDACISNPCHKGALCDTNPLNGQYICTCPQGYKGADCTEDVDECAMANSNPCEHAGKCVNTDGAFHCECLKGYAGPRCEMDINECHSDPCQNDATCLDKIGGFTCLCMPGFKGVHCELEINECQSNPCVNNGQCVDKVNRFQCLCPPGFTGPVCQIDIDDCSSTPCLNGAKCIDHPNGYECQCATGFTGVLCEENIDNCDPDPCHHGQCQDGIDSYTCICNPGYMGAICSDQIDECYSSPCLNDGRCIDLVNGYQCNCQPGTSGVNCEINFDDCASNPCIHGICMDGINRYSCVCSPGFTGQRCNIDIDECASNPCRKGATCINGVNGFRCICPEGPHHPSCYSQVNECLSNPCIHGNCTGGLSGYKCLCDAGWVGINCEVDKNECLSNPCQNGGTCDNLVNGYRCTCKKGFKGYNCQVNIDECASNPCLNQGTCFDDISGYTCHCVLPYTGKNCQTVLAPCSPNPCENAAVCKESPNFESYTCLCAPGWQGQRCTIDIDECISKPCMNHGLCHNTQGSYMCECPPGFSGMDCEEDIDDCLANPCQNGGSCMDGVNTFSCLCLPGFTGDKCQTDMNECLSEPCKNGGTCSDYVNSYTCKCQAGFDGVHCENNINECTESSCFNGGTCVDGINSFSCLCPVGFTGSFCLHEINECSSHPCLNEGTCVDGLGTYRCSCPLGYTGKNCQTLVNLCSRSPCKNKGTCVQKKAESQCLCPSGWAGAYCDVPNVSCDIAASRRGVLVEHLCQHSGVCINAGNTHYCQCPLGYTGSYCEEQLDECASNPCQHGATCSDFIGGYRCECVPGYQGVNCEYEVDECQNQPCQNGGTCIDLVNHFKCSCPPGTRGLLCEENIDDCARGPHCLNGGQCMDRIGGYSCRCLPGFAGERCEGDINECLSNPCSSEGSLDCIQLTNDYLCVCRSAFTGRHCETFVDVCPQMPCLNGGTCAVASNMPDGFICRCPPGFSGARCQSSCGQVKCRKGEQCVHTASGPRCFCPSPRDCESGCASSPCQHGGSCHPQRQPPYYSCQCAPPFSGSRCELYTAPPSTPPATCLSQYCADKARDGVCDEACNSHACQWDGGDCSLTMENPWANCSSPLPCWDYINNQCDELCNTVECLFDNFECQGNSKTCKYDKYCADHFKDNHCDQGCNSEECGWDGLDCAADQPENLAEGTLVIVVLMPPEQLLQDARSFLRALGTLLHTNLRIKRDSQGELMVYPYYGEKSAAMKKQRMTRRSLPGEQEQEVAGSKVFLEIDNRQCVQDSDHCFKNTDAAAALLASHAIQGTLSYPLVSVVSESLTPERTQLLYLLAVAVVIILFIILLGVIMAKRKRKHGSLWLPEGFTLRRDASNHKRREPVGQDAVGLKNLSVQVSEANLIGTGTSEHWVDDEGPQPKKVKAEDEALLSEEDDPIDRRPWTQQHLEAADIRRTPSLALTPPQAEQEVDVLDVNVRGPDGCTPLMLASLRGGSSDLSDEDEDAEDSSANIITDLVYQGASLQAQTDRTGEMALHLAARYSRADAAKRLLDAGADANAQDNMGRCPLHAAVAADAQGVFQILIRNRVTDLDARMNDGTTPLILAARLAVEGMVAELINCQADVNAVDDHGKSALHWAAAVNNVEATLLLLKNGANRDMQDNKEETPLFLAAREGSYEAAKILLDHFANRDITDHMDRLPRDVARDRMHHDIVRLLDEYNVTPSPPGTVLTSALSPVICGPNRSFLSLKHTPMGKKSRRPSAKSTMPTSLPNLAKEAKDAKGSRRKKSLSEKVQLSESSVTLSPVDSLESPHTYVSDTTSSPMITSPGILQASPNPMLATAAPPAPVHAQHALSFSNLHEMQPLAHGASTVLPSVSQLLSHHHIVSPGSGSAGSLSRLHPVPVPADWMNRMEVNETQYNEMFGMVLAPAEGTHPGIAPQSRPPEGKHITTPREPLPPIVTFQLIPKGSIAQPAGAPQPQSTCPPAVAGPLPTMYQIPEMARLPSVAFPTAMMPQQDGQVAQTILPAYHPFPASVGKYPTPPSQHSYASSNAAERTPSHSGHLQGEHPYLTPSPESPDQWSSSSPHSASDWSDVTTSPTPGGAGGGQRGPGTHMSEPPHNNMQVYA
Pro-neuregulin-1, membrane-bound isoform (Homo sapiens), sequence (Q02297 whole entry, looked up, the tested form may be a part, canonical isoform): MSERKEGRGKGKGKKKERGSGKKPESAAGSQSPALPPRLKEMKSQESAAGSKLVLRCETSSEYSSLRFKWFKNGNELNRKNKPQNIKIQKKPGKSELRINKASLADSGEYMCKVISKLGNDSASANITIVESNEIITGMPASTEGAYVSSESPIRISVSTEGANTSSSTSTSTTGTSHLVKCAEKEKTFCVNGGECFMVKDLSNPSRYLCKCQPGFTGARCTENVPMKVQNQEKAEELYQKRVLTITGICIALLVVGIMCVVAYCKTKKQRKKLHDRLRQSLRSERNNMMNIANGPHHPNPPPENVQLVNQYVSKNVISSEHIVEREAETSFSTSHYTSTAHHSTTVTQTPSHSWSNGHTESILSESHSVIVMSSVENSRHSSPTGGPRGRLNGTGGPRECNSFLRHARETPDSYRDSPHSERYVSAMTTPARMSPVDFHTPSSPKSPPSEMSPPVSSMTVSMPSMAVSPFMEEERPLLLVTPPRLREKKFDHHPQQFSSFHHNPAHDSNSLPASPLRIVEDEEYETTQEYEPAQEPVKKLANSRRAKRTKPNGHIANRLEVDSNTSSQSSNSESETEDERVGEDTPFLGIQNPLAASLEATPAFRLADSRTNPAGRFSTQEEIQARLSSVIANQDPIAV

| SMILES | composite z-score [1] | composite z-score [2] | composite z-score [3] | composite z-score [4] | composite z-score [5] | composite z-score [6] | composite z-score [7] | z-score [8] | composite z-score [9] | composite z-score [10] |
| --- | --- | --- | --- | --- | --- | --- | --- | --- | --- | --- |
| COC(=O)CC=C[C@@H](C)[C@@H](C=NOC(C)CN1CCCc2nc(C)c(C)cc21)OC (stereo not given in full) | -0.111 | 0.382 | -0.121 | 0.354 | 0.401 | -0.171 | 0.375 | 0.422 (inactive) | 0.0017 | -0.0237 |
| CCOC(=O)NN=C1C[C@@H](O)[C@@H](O)[C@@H]2[C@@H]3C(=O)N(Cc4ccc5c(c4)OCO5)C(=O)[C@@H]3CC[C@H]12 | -0.428 | 0.0687 | -0.113 | -0.388 | -0.434 | 0.279 | 0.678 | 0.855 (inactive) | 0.625 | -0.0645 |
| CCCCc1nc2c(c3c1C[C@H](C)OC3)CN(CCOc1ccccc1)CC2 | -0.43 | 0.575 | -0.149 | 0.414 | 0.882 | 0.363 | 0.881 | -1.55 (inactive) | 0.192 | 0.213 |
| CC(C)CON=C1C[C@@H](O)[C@@H](O)[C@@H]2[C@@H]3C(=O)N(C(C)(C)C)C(=O)[C@@H]3CC[C@H]12 | 1.33 | 0.275 | -0.133 | -0.136 | -0.681 | 0.414 | -0.099 | -0.392 (inactive) | -0.142 | -0.21 |
| CO[C@H]1COC(=O)[C@@H]2CCCN2C(=O)CC=C[C@@H](C)[C@H](OC)COC(=O)[C@@H](OCc2ccccc2)C=C[C@@H]1C | -0.466 | 1.29 | -0.175 | -0.477 | -0.624 | -0.233 | 0.269 | -0.0576 (inactive) | 0.317 | 0.176 |
| O=C1CCCC=C1C(O)CCCCBr (stereo not given) | 0.383 | -0.0756 | -0.0695 | 0.0586 | 0.948 | 0.932 | 0.0079 | 6.9 (inactive) | 0.227 | -0.0994 |
| C[n+]1ccc(-c2ccc(CO)cc2)cc1 | 0.772 | -0.688 | -0.131 | -0.116 | 1.08 | 0.0728 | 0.0658 | 0.65 (inactive) | -0.0846 | 0.0053 |
| COC(=O)C=CCCc1coc(C=CCNC(=O)OC)n1 | -0.0195 | 0.924 | 0.202 | 0.833 | 0.485 | -0.0679 | 0.492 | 0.721 (inactive) | 1.04 | 0.851 |
| CCOC(=O)NN=C1C[C@@H](O)[C@@H](O)[C@@H]2[C@@H]3C(=O)N(Cc4ccccc4)C(=O)[C@@H]3CC[C@H]12 | -0.276 | 0.695 | -0.124 | 0.164 | 0.287 | -0.0283 | -0.699 | 1.08 (inactive) | 0.0387 | -0.223 |
| CO[C@H]1COC(=O)[C@H](C)NC(=O)CC=C[C@@H](C)[C@H](OC)COC(=O)[C@@H](OCc2ccccc2)C=C[C@@H]1C | -0.628 | 0.996 | -0.0877 | -0.299 | -0.542 | -0.954 | -1.45 | -0.0754 (inactive) | 0.0521 | -0.0994 |
| Cc1cc2c(nc1C)CCCCN2CC(C)ON=C1[C@H]2CCn3c(=O)n(-c4ccccc4)c(=O)n3[C@H]2[C@H](O)[C@@H]2O[C@H]12 (stereo not given in full) | -0.455 | 0.288 | 0.0051 | 0.756 | 0.942 | -0.349 | 0.8 | -0.446 (inactive) | 0.557 | -0.0346 |
| CC=CC1=C(CO)C(=O)[C@@H]2O[C@@H]2C1=O | -0.538 | -0.45 | -0.093 | 0.0736 | -0.126 | -0.719 | 0.687 | -0.078 (inactive) | -0.212 | -0.0994 |
| CC1O[C@H]2C3=C(C(=O)[C@@H]4O[C@@H]4[C@H]3O)[C@@H]1C1[C@@H](C)OC=C3[C@H](O)C4O[C@@H]4C(=NOCc4ccccc4)[C@]312 (stereo not given in full) | -0.379 | -0.488 | -0.166 | 0.0246 | 0.112 | -0.505 | -0.0339 | -1.15 (inactive) | -0.123 | -0.216 |
| COc1ccc(O[C@H]2C=C[C@@H](c3ccccc3)O[C@@H]2COC(=O)CCC(C)=NO[C@@H]2O[C@H](COC(C)=O)[C@@H](OC(C)=O)[C@H](OC(C)=O)[C@H]2OC(C)=O)cc1 | -0.468 | 0.135 | -0.152 | 0.608 | 0.424 | -0.0533 | 0.929 | 1.09 (inactive) | 0.247 | -0.236 |
| CCOC(=O)[C@H](CC(C)C)NC(=O)CCC1CC(OC(=O)NCc2ccc3c(c2)OCO3)CC2(CCCC(COC(=O)NCc3cccc(C(F)(F)F)c3)O2)O1 (stereo not given in full) | -0.109 | -0.249 | -0.0841 | 0.371 | 0.421 | 0.0839 | 0.445 | 0.31 (inactive) | 0.0884 | -0.0994 |
| CC(C)CON=C1C[C@@H](O)[C@@H](O)[C@@H]2[C@@H]3C(=O)N(C4CCCCC4)C(=O)[C@@H]3CC[C@H]12 | -0.475 | 0.6 | -0.0383 | 0.848 | 1.14 | 0.936 | 0.743 | -0.276 (inactive) | 0.272 | -0.169 |
| C[C@@H](c1ccccc1)N1C(=O)[C@H]2[C@H]3[C@H](O)[C@H](O)CC(=NO[C@@H]4O[C@H](CO)[C@@H](O)[C@H](O)[C@H]4O)[C@@H]3CC[C@H]2C1=O | -0.395 | 0.764 | -0.0428 | 0.306 | 0.641 | -0.319 | 0.752 | 0.19 (inactive) | 0.205 | -0.0618 |
